# Paper PMC7862700, “An all-to-all approach to the identification of sequence-specific readers for epigenetic DNA modifications on cytosine”
# Columns and labels:
# Assay in all cases: DAPPL (digital affinity profiling via proximity ligation, sequencing); 10 mM Tris-HCl pH 7.5, 50 mM NaCl, 1 mM DTT, 4% glycerol, room temperature, 30 min; GST-TFs on glutathione beads, 16-mer random dsDNA library, 0.1% formaldehyde crosslink after washing; high values mean tight binding
# FLI1 = target: T1, FLI1 (Homo sapiens, UniProt Q01543 1-452); conditions: protein: recombinant; tags: N-terminal GST; dsDNA, one strand shown
# T1 sequence: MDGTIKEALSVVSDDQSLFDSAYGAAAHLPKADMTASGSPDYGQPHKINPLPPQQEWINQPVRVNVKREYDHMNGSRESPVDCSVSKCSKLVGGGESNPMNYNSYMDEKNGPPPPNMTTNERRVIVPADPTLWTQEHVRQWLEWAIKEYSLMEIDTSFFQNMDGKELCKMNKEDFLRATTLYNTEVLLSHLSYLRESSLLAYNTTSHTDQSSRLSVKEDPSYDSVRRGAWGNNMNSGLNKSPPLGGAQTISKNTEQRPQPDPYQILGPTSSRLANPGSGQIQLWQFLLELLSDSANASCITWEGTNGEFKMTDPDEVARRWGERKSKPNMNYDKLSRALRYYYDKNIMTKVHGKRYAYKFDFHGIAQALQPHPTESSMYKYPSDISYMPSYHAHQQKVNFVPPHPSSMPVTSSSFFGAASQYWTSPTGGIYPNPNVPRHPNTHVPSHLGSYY
# Procedure, shortened: (§1)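 Each value of binding signal is a hexamer's read frequency for a factor divided by the same hexamer's frequency in the tag-only sample. Barcoded, bead-captured GST fusions of human transcription factors made in yeast were pooled with that sample and incubated with 200 nmole of a random double-stranded 16-mer DNA library in Tris/NaCl/DTT/glycerol buffer at room temperature for 30 min. Washing, 0.1% formaldehyde crosslinking, proximity ligation, PCR and Illumina NextSeq500 sequencing followed.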
# ELK1 = target: T2, ELK1 (Homo sapiens, UniProt P19419 1-428); conditions: protein: recombinant; tags: N-terminal GST; dsDNA, one strand shown
# T2 sequence: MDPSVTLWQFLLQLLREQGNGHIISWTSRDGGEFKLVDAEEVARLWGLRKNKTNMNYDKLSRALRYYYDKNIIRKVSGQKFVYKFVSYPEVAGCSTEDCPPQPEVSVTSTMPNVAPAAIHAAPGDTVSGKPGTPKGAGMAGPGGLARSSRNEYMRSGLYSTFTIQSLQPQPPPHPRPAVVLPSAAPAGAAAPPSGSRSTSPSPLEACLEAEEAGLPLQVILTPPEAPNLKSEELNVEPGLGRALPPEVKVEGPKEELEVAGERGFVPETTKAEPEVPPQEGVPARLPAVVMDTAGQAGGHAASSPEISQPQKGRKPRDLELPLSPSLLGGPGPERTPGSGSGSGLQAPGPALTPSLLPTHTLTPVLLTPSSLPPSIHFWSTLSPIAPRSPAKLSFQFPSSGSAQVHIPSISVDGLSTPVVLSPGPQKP
# Procedure, shortened: as §1
# GABPA = target: T3, GABPA (Homo sapiens, UniProt Q06546 1-454); conditions: protein: recombinant; tags: N-terminal GST; dsDNA, one strand shown
# T3 sequence: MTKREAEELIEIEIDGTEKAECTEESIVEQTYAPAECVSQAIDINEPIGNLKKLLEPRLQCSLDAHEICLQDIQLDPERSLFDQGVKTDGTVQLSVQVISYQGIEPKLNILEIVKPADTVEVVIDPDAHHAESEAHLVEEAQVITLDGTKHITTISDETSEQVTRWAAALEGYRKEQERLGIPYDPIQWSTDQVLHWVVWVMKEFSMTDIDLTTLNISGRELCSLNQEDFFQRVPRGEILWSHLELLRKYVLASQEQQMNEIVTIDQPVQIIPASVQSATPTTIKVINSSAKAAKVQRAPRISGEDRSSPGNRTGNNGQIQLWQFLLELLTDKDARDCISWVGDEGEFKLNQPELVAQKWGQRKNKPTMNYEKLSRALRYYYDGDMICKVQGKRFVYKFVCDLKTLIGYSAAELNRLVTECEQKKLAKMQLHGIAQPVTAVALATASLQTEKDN
# Procedure, shortened: as §1
# ERG = target: T4, ERG (Homo sapiens, UniProt P11308 1-479); conditions: protein: recombinant; tags: N-terminal GST; dsDNA, one strand shown
# T4 sequence: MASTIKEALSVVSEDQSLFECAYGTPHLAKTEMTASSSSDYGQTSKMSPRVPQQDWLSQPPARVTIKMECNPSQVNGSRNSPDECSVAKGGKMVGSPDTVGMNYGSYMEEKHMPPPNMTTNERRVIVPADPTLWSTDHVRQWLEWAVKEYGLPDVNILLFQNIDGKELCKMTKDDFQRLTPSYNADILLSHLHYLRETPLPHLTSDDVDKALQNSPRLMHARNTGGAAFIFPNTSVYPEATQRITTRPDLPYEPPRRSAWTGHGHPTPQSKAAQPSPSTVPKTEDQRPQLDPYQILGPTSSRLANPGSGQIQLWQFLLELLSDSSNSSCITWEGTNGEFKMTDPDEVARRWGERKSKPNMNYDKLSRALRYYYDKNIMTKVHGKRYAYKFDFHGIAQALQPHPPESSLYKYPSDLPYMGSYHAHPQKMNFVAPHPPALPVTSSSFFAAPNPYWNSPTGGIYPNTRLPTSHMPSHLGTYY
# Procedure, shortened: as §1
# ELF1 = ELF1 (Homo sapiens, UniProt P32519 1-619); conditions: protein: recombinant; tags: N-terminal GST; dsDNA, one strand shown
# ELF1, sequence (P32519 whole entry): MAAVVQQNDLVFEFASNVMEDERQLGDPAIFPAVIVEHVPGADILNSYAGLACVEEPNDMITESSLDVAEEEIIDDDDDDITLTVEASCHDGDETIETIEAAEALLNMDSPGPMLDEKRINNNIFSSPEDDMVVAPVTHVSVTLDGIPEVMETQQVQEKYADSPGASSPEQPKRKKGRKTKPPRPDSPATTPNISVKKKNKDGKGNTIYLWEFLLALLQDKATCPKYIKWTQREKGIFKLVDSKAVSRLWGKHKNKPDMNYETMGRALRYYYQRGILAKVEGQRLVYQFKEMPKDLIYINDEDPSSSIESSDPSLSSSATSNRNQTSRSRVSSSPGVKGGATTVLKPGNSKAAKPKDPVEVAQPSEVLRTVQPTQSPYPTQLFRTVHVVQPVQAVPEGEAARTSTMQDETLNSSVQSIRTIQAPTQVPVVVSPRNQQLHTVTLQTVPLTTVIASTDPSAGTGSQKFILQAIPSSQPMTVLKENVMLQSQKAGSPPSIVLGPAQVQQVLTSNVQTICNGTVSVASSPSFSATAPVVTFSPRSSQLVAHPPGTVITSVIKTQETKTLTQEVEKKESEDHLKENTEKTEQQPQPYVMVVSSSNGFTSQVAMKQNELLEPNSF
# Procedure, shortened: as §1
# EHF = target: T5, EHF (Homo sapiens, UniProt Q9NZC4 1-300); conditions: protein: recombinant; tags: N-terminal GST; dsDNA, one strand shown
# T5 sequence: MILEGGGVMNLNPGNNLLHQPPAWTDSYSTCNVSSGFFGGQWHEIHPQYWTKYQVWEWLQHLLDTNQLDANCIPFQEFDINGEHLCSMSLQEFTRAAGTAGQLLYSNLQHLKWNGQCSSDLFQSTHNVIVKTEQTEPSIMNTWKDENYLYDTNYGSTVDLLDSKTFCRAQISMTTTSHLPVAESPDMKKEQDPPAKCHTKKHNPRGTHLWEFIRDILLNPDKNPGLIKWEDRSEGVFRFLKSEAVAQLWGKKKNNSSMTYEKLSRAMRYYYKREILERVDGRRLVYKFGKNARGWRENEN
# Procedure, shortened: as §1
# SPI1 = SPI1 (Homo sapiens, UniProt P17947 1-270); conditions: protein: recombinant; tags: N-terminal GST; dsDNA, one strand shown
# Procedure, shortened: as §1
# SPIB = SPIB (Homo sapiens, UniProt Q01892 1-262); conditions: protein: recombinant; tags: N-terminal GST; dsDNA, one strand shown
# SPIB, sequence (Q01892 whole entry): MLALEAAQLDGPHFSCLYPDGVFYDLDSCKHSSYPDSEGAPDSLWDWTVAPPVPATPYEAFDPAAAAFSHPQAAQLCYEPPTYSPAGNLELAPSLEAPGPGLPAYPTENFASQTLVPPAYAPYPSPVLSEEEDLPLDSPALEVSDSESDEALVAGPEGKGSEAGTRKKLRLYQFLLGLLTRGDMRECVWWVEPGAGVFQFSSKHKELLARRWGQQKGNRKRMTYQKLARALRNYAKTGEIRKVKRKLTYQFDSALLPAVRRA
# Procedure, shortened: as §1
# ELK3 = target: T6, ELK3 (Homo sapiens, UniProt P41970 1-407); conditions: protein: recombinant; tags: N-terminal GST; dsDNA, one strand shown
# T6 sequence: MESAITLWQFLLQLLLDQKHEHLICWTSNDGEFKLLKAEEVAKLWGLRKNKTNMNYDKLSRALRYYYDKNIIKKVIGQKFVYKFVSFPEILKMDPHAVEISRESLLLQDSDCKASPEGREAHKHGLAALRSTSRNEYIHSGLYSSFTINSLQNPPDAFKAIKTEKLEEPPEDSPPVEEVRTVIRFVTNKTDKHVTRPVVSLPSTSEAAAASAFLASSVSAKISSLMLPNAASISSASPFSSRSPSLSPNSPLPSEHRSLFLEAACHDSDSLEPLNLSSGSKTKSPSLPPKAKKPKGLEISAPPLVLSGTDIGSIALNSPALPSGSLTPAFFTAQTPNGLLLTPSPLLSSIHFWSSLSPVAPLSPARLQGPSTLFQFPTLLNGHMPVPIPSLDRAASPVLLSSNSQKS
# Procedure, shortened: as §1
# FEV = target: T7, FEV (Homo sapiens, UniProt Q99581 1-238); conditions: protein: recombinant; tags: N-terminal GST; dsDNA, one strand shown
# T7 sequence: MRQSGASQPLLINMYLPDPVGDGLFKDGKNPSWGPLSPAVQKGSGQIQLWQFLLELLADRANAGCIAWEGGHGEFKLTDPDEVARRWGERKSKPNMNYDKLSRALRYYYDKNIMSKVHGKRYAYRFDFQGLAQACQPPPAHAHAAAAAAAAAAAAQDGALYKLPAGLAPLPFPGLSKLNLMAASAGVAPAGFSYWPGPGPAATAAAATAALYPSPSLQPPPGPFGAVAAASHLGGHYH
# Procedure, shortened: as §1
# ETV5 = ETV5 (Homo sapiens, UniProt P41161 1-510); conditions: protein: recombinant; tags: N-terminal GST; dsDNA, one strand shown
# ETV5, sequence (P41161 whole entry): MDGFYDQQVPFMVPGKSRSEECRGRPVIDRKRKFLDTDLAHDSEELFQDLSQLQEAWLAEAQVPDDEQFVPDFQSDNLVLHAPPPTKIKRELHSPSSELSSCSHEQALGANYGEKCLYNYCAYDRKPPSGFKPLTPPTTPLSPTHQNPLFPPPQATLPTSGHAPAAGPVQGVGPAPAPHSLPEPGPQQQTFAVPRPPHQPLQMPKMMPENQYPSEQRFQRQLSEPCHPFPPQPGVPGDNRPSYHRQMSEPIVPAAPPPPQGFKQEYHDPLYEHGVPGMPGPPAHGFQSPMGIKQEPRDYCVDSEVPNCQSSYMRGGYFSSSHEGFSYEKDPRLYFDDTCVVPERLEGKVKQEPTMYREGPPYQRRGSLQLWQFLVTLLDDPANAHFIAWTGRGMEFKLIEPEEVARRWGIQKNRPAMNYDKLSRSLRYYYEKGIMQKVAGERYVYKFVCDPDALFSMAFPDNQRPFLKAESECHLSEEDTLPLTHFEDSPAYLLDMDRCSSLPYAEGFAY
# Procedure, shortened: as §1
# HSF1 = HSF1 (Homo sapiens, UniProt Q00613 1-529); conditions: protein: recombinant; tags: N-terminal GST; chain copies: 3; dsDNA, one strand shown
# HSF1, sequence (Q00613 whole entry): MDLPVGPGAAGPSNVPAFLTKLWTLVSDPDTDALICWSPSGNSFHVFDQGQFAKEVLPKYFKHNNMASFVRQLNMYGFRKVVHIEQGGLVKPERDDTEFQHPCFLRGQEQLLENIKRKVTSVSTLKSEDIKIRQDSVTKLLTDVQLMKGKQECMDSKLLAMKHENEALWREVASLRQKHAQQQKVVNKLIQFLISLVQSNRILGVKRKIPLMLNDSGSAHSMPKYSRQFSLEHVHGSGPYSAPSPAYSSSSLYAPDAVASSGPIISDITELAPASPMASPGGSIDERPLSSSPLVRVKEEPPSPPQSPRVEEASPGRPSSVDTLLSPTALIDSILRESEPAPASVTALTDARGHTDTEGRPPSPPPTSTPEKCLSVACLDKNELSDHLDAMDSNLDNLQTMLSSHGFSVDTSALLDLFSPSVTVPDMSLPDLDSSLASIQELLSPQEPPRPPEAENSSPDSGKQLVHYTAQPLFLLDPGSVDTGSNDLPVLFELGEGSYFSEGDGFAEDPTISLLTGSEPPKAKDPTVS
# Procedure, shortened: as §1
# SPIC = target: T8, SPIC (Homo sapiens, UniProt Q8N5J4 1-248); conditions: protein: recombinant; tags: N-terminal GST; dsDNA, one strand shown
# T8 sequence: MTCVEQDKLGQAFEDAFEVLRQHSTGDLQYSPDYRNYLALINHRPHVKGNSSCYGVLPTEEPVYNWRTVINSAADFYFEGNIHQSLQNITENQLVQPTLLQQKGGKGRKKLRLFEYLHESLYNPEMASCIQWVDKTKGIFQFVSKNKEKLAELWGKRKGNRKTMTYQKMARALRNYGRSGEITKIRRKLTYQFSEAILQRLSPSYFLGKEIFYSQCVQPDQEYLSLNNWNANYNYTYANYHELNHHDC
# Procedure, shortened: as §1
# ELF4 = ELF4 (Homo sapiens, UniProt Q99607 1-663); conditions: protein: recombinant; tags: N-terminal GST; dsDNA, one strand shown
# ELF4, sequence (Q99607 whole entry): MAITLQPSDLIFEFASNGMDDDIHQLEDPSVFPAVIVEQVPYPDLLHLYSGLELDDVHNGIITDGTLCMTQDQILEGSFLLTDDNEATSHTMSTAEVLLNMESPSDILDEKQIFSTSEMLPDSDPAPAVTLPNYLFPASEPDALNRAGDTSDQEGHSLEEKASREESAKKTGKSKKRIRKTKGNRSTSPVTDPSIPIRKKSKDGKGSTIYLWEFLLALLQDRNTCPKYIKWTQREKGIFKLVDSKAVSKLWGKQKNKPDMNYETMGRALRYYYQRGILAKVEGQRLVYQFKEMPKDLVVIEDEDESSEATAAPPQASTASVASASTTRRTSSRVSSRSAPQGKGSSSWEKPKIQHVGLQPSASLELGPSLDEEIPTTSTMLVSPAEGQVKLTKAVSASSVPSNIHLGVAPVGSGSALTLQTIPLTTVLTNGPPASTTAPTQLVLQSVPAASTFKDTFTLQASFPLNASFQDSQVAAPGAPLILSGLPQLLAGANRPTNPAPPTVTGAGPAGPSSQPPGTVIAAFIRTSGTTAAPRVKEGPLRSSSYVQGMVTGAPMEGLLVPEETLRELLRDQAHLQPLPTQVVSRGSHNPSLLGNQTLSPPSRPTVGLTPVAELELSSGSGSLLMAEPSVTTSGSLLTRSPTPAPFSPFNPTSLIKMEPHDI
# Procedure, shortened: as §1
# ELK4 = target: T9, ELK4 (Homo sapiens, UniProt P28324-2 1-405); conditions: protein: recombinant; tags: N-terminal GST; dsDNA, one strand shown
# T9 sequence: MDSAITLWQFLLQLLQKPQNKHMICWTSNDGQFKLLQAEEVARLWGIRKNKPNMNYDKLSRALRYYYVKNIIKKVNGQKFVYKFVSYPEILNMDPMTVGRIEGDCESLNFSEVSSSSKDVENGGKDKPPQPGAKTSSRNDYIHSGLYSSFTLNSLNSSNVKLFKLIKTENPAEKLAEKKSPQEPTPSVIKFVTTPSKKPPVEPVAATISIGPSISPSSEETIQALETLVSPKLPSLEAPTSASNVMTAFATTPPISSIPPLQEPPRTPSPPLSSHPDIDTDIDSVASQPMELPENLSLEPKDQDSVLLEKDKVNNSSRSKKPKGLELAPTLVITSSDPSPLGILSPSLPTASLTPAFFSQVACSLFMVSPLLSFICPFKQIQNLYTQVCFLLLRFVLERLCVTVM
# Procedure, shortened: as §1
# ETV2 = target: T10, ETV2 (Homo sapiens, UniProt O00321 1-342); conditions: protein: recombinant; tags: N-terminal GST; dsDNA, one strand shown
# T10 sequence: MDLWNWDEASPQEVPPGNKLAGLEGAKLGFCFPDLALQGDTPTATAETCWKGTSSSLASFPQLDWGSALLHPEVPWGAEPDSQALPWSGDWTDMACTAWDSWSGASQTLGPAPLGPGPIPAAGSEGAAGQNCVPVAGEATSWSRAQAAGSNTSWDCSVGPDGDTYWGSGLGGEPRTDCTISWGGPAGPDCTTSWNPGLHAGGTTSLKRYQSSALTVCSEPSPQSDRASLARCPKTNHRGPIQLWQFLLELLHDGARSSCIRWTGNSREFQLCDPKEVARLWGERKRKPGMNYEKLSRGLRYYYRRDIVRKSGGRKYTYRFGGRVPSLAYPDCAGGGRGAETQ
# Procedure, shortened: as §1
# ELF3 = target: T11, ELF3 (Homo sapiens, UniProt P78545 1-371); conditions: protein: recombinant; tags: N-terminal GST; dsDNA, one strand shown
# T11 sequence: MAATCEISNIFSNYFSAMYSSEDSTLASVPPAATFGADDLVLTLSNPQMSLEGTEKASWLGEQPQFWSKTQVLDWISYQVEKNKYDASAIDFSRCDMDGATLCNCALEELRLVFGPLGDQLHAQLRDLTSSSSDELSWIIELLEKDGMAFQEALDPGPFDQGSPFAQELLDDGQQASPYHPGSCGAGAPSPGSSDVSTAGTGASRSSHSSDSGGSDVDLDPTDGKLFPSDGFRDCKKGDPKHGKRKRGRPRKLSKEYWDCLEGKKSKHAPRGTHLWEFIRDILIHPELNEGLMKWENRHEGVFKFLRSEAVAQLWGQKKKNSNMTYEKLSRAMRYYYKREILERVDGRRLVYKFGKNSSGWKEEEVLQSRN
# Procedure, shortened: as §1
# CRX = CRX (Homo sapiens, UniProt O43186 1-299); conditions: protein: recombinant; tags: N-terminal GST; dsDNA, one strand shown
# CRX, sequence (O43186 whole entry): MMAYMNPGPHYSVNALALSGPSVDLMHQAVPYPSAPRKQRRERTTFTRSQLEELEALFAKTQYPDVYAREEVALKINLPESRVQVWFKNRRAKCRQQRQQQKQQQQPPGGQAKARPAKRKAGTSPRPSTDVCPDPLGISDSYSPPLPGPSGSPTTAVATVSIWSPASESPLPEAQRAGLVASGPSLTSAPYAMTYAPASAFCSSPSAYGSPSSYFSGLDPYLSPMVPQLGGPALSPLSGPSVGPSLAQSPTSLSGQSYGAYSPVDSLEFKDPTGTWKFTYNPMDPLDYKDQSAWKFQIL
# Procedure, shortened: as §1
# ETV1 = ETV1 (Homo sapiens, UniProt P50549 1-477); conditions: protein: recombinant; tags: N-terminal GST; dsDNA, one strand shown
# ETV1, sequence (P50549 whole entry): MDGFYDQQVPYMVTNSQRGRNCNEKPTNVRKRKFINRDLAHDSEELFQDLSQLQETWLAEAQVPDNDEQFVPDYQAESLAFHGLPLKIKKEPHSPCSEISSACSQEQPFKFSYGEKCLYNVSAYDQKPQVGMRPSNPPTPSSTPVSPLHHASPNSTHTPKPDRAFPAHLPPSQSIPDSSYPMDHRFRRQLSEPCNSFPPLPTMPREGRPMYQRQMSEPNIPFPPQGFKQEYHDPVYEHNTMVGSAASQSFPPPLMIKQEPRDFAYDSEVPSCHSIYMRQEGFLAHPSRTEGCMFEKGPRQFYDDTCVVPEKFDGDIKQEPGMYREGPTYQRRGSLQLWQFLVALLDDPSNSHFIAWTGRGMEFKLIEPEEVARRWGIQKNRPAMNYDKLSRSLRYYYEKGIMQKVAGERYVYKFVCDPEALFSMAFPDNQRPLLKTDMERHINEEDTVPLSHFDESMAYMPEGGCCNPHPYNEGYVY
# Procedure, shortened: as §1
sequence,measurement,setting,value
TTGTAC,binding signal,FLI1,"1.37 fold enrichment (6-mer frequency, TF over GST control)"
same,binding signal,ELK1,"1.51 fold enrichment (6-mer frequency, TF over GST control)"
same,binding signal,GABPA,"1.32 fold enrichment (6-mer frequency, TF over GST control)"
same,binding signal,ERG,"1.33 fold enrichment (6-mer frequency, TF over GST control)"
same,binding signal,ELF1,"1.41 fold enrichment (6-mer frequency, TF over GST control)"
same,binding signal,EHF,"1.33 fold enrichment (6-mer frequency, TF over GST control)"
same,binding signal,SPI1,"1.39 fold enrichment (6-mer frequency, TF over GST control)"
same,binding signal,SPIB,"1.44 fold enrichment (6-mer frequency, TF over GST control)"
same,binding signal,ELK3,"1.18 fold enrichment (6-mer frequency, TF over GST control)"
same,binding signal,FEV,"1.52 fold enrichment (6-mer frequency, TF over GST control)"
same,binding signal,ETV5,"1.48 fold enrichment (6-mer frequency, TF over GST control)"
same,binding signal,HSF1,"1.24 fold enrichment (6-mer frequency, TF over GST control)"
same,binding signal,SPIC,"1.46 fold enrichment (6-mer frequency, TF over GST control)"
same,binding signal,ELF4,"1.47 fold enrichment (6-mer frequency, TF over GST control)"
same,binding signal,ELK4,"1.55 fold enrichment (6-mer frequency, TF over GST control)"
same,binding signal,ETV2,"1.48 fold enrichment (6-mer frequency, TF over GST control)"
same,binding signal,ELF3,"1.39 fold enrichment (6-mer frequency, TF over GST control)"
same,binding signal,CRX,"1.2 fold enrichment (6-mer frequency, TF over GST control)"
same,binding signal,ETV1,"1.24 fold enrichment (6-mer frequency, TF over GST control)"
